# ChEMBL document CHEMBL1157539, “Thousands of chemical starting points for antimalarial lead identification” (Nature, 2010)
# Test system: Plasmodium falciparum
# Test: GSK_TCMDC: Inhibition of Plasmodium falciparum 3D7 in whole red blood cells, using parasite LDH activity as an index of growth. Test compounds present at 2uM
# Type: functional
row,Structure (SMILES),Inhibition
1,COc1ccc(C2C(C(=O)Nc3ccc4c(c3)OCO4)c3cc(OC)c(OC)cc3C(=O)N2C)cc1 (stereo not given),89%
2,COc1cc(C)c(C(O)CNC(C)CCc2ccccc2)cc1C.Cl (stereo not given),98%
3,CN(C)c1ccc2nc(N)nc(N)c2c1Cl.Cl,98%
4,Cl.N#Cc1ccc2c(c1)CCN(CCC1CCC(NC(=O)/C=C/c3cccc4ccccc34)CC1)CC2 (stereo not given),96%
5,O=C(Nc1ccccc1)NC1CCN(CCC2(c3ccc(Cl)c(Cl)c3)COCN(C(=O)c3ccccc3)C2)C1 (stereo not given),92%
6,CC(C)c1cc(Oc2c(I)cc(CCCc3ncc[nH]3)cc2I)ccc1O.Cl,88%
7,S=c1nc(-c2ccccc2)n2ccsc2n1,95%
8,O=C(Nc1cccc(CN2CCCN(CC3CCCCC3)CC2)c1)c1ccc(Cl)c(Cl)c1.O=C(O)C(F)(F)F,91%
9,O=C(Nc1ccc(-c2cccc(-c3nc4cc(C(F)(F)F)ccc4[nH]3)c2)cc1)Nc1ccc(Cl)c(Cl)c1,98%
10,Cc1cc(CN2CC[C@H](NC(=O)c3ccc(Cl)c(Cl)c3)C2)ccc1OCCN1CCNCC1.O=C(O)C(F)(F)F,94%
11,COc1ccc2nccc(N3CCC(SCCNCc4ccc5c(n4)NC(=O)CO5)C3)c2n1.Cl (stereo not given),100%
12,CN1CCC(NCc2ccc(-c3cccc(S(=O)(=O)NCCc4ccccn4)c3)cc2)CC1.O=C(O)C(F)(F)F,84%
13,CC(C)OC(=O)c1ccccc1S(N)(=O)=O,97%
14,O=S(=O)(c1ccccc1)C1CC1,89%
15,Cl.N#Cc1ccc2c(c1)CCN(CCC1CCC(NC(=O)c3cc4ccccc4[nH]3)CC1)CC2 (stereo not given),89%
16,CC(C)(CN)c1nc(-c2ccc(Cl)c(O)c2)c(-c2ccnc(N)n2)[nH]1,95%
17,Cc1ccc2[nH]c(C)cc(=NN=CC=Cc3ccccc3)c2c1,92%
18,COc1cc(C(=O)NC2CC(C)(C)N(C)C(C)(C)C2)ccc1-c1nc2cc(Cl)c(Cl)cc2[nH]1,100%
19,O=C(CCC1CCCCC1=O)c1ccccc1 (stereo not given),91%
20,Cc1cc(=NN=Cc2ccccc2Cl)c2ccc(F)cc2[nH]1,100%

row,Structure (SMILES),Inhibition
1,Nc1nc(N)c2c(ccc3c2ncn3Cc2ccccc2)n1,96%
2,Br.Oc1ccc(CCNCCCCCCNCCc2ccc(Cl)c(Cl)c2)cc1O,100%
3,CCn1c(Sc2ccc([N+](=O)[O-])c(C#N)c2)nnc1-c1ccc(Cl)cc1,93%
4,COc1cc(Br)c(S(=O)(=O)n2cc(CN3CCC(N)CC3)c3cc(Cl)ccc32)cc1OC.O=C(O)C(F)(F)F,99%
5,O=C(O)C(F)(F)F.O=S(=O)(NCCN1CCCC1)c1ccc(-c2ccc(CNC3Cc4ccccc4C3)cc2)cc1F,100%
6,COc1cccc(NC(=O)NC2CCN(c3ccnc(Nc4ccc(F)cc4)n3)C2)c1 (stereo not given),100%
7,COC(=O)c1ccc(-c2ccc(-c3cccnc3)cc2C)cc1,100%
8,COc1ccccc1-c1csc(C(=O)NCC2CCN(Cc3ccc(C(C)C)cc3)C2)c1.O=C(O)C(F)(F)F (stereo not given),81%
9,FC(F)(F)c1ccc2[nH]c(-c3ccc(-c4ccc(CN5CCN(c6cnccn6)CC5)cc4)cc3)nc2c1.O=C(O)C(F)(F)F,99%
10,CN(Cc1cc(C(F)(F)F)cc(C(F)(F)F)c1)C(=O)C(Cc1ccc(F)cc1)C1CCCNC1 (stereo not given),96%
11,COc1ccc(C(=O)N2CCC3(CC2)C(=O)N(CC(=O)NCC2CCCCC2)CN3c2ccccc2)c(OC)c1,100%
12,O=C(NC1CCN(Cc2ccccc2)CC1)c1ccc(-c2nc3cc4ccccc4cc3[nH]2)s1,99%
13,CCn1c(-c2nonc2N)nc2c(-c3ccccc3)ncc(OCCCNCCCN3CCOCC3)c21.O=C(O)C(F)(F)F,100%
14,CCN(CC)CCN(Cc1ccc(-c2ccc(C(F)(F)F)cc2)cc1)C(=O)Cn1c(CCc2cc(F)c(F)cc2F)nc(=O)c2ccccc21.O=C(O)C(O)C(O)C(=O)O,99%
15,CC(C)COc1ccc(Cl)cc1Cc1nc(-c2nc3cccc(CN4CCN(C)CC4)c3[nH]2)cs1,99%
16,Cn1ccc(C(=O)Nc2ccc3c(c2)CN(Cc2ccc(N4CCCC4)o2)CCC3)n1.O=CO,80%
17,O=C(c1cccc(-c2ccc(-c3nc4cc(F)ccc4[nH]3)s2)c1)N1CCCCC1CN1CCC(O)C1 (stereo not given),100%
18,N=C1NC(=O)C(=Cc2cn(-c3ccccc3)nc2-c2cccc(S(=O)(=O)N3CCCC3)c2)S1,85%
19,CC(C)CCN1CCC(Oc2ccc(NC(=O)c3ccccc3)cc2Cl)CC1.O=C(O)C(F)(F)F,87%
20,Cc1cccc2nc(-c3ccc(-c4cccc(CNCCCN5CCCC5=O)c4)s3)[nH]c12.O=C(O)C(F)(F)F,100%

# Test system: Plasmodium falciparum
# Test: GSK_TCMDC: Inhibition of Plasmodium falciparum Dd2 in whole red blood cells, using parasite LDH activity as an index of growth. Test compounds present at 2uM
# Type: functional
row,Structure (SMILES),Inhibition
1,COc1ccc(C2C(C(=O)Nc3ccc4c(c3)OCO4)c3cc(OC)c(OC)cc3C(=O)N2C)cc1 (stereo not given),54%
2,COc1cc(C)c(C(O)CNC(C)CCc2ccccc2)cc1C.Cl (stereo not given),98%
3,CN(C)c1ccc2nc(N)nc(N)c2c1Cl.Cl,0%
4,Cl.N#Cc1ccc2c(c1)CCN(CCC1CCC(NC(=O)/C=C/c3cccc4ccccc34)CC1)CC2 (stereo not given),12%
5,O=C(Nc1ccccc1)NC1CCN(CCC2(c3ccc(Cl)c(Cl)c3)COCN(C(=O)c3ccccc3)C2)C1 (stereo not given),81%
6,CC(C)c1cc(Oc2c(I)cc(CCCc3ncc[nH]3)cc2I)ccc1O.Cl,1%
7,S=c1nc(-c2ccccc2)n2ccsc2n1,0%
8,O=C(Nc1cccc(CN2CCCN(CC3CCCCC3)CC2)c1)c1ccc(Cl)c(Cl)c1.O=C(O)C(F)(F)F,15%
9,O=C(Nc1ccc(-c2cccc(-c3nc4cc(C(F)(F)F)ccc4[nH]3)c2)cc1)Nc1ccc(Cl)c(Cl)c1,23%
10,Cc1cc(CN2CC[C@H](NC(=O)c3ccc(Cl)c(Cl)c3)C2)ccc1OCCN1CCNCC1.O=C(O)C(F)(F)F,1%
11,COc1ccc2nccc(N3CCC(SCCNCc4ccc5c(n4)NC(=O)CO5)C3)c2n1.Cl (stereo not given),9%
12,CN1CCC(NCc2ccc(-c3cccc(S(=O)(=O)NCCc4ccccn4)c3)cc2)CC1.O=C(O)C(F)(F)F,0%
13,CC(C)OC(=O)c1ccccc1S(N)(=O)=O,0%
14,O=S(=O)(c1ccccc1)C1CC1,65%
15,Cl.N#Cc1ccc2c(c1)CCN(CCC1CCC(NC(=O)c3cc4ccccc4[nH]3)CC1)CC2 (stereo not given),25%
16,CC(C)(CN)c1nc(-c2ccc(Cl)c(O)c2)c(-c2ccnc(N)n2)[nH]1,95%
17,Cc1ccc2[nH]c(C)cc(=NN=CC=Cc3ccccc3)c2c1,28%
18,COc1cc(C(=O)NC2CC(C)(C)N(C)C(C)(C)C2)ccc1-c1nc2cc(Cl)c(Cl)cc2[nH]1,99%
19,O=C(CCC1CCCCC1=O)c1ccccc1 (stereo not given),3%
20,Cc1cc(=NN=Cc2ccccc2Cl)c2ccc(F)cc2[nH]1,100%

row,Structure (SMILES),Inhibition
1,Nc1nc(N)c2c(ccc3c2ncn3Cc2ccccc2)n1,96%
2,Br.Oc1ccc(CCNCCCCCCNCCc2ccc(Cl)c(Cl)c2)cc1O,2%
3,CCn1c(Sc2ccc([N+](=O)[O-])c(C#N)c2)nnc1-c1ccc(Cl)cc1,7%
4,COc1cc(Br)c(S(=O)(=O)n2cc(CN3CCC(N)CC3)c3cc(Cl)ccc32)cc1OC.O=C(O)C(F)(F)F,32%
5,O=C(O)C(F)(F)F.O=S(=O)(NCCN1CCCC1)c1ccc(-c2ccc(CNC3Cc4ccccc4C3)cc2)cc1F,75%
6,COc1cccc(NC(=O)NC2CCN(c3ccnc(Nc4ccc(F)cc4)n3)C2)c1 (stereo not given),71%
7,COC(=O)c1ccc(-c2ccc(-c3cccnc3)cc2C)cc1,98%
8,COc1ccccc1-c1csc(C(=O)NCC2CCN(Cc3ccc(C(C)C)cc3)C2)c1.O=C(O)C(F)(F)F (stereo not given),6%
9,FC(F)(F)c1ccc2[nH]c(-c3ccc(-c4ccc(CN5CCN(c6cnccn6)CC5)cc4)cc3)nc2c1.O=C(O)C(F)(F)F,50%
10,CN(Cc1cc(C(F)(F)F)cc(C(F)(F)F)c1)C(=O)C(Cc1ccc(F)cc1)C1CCCNC1 (stereo not given),89%
11,COc1ccc(C(=O)N2CCC3(CC2)C(=O)N(CC(=O)NCC2CCCCC2)CN3c2ccccc2)c(OC)c1,99%
12,O=C(NC1CCN(Cc2ccccc2)CC1)c1ccc(-c2nc3cc4ccccc4cc3[nH]2)s1,25%
13,CCn1c(-c2nonc2N)nc2c(-c3ccccc3)ncc(OCCCNCCCN3CCOCC3)c21.O=C(O)C(F)(F)F,91%
14,CCN(CC)CCN(Cc1ccc(-c2ccc(C(F)(F)F)cc2)cc1)C(=O)Cn1c(CCc2cc(F)c(F)cc2F)nc(=O)c2ccccc21.O=C(O)C(O)C(O)C(=O)O,50%
15,CC(C)COc1ccc(Cl)cc1Cc1nc(-c2nc3cccc(CN4CCN(C)CC4)c3[nH]2)cs1,30%
16,Cn1ccc(C(=O)Nc2ccc3c(c2)CN(Cc2ccc(N4CCCC4)o2)CCC3)n1.O=CO,72%
17,O=C(c1cccc(-c2ccc(-c3nc4cc(F)ccc4[nH]3)s2)c1)N1CCCCC1CN1CCC(O)C1 (stereo not given),85%
18,N=C1NC(=O)C(=Cc2cn(-c3ccccc3)nc2-c2cccc(S(=O)(=O)N3CCCC3)c2)S1,68%
19,CC(C)CCN1CCC(Oc2ccc(NC(=O)c3ccccc3)cc2Cl)CC1.O=C(O)C(F)(F)F,88%
20,Cc1cccc2nc(-c3ccc(-c4cccc(CNCCCN5CCCC5=O)c4)s3)[nH]c12.O=C(O)C(F)(F)F,26%
